# System: Vero E6 infected with SARS-CoV-2
# Experiment: inhibition of SARS-CoV-2 cytopathic effect; higher = more antiviral protection, active = above 15
# Conditions: 100 nM; 48 h
row,Compound,inhibition of SARS-CoV-2 cytopathic effect
1,N=C(N)c1ccc(/N=N/Nc2ccc(C(=N)N)cc2)cc1 [diminazene-aceturate],-3.27% (inactive)
2,O=S(=O)(O)CCS [mesna],1.16% (inactive)
3,CC(=O)c1cnc2ccc(-c3cc(Cl)c(O)c(Cl)c3)nc2c1N[C@H]1CC[C@H](CN(C)C)CC1,-1.37% (inactive)
4,NC(=O)[C@@H](CC1CC1)[C@@H](CCC(F)(F)F)C(=O)N[C@H]1N=C(c2ccccc2)c2cccc(F)c2NC1=O,-3.47% (inactive)
5,CC[C@@]1([C@H]2O[C@H]([C@H]3O[C@@](O)(CO)[C@H](C)C[C@@H]3C)C[C@H]2C)CC[C@H]([C@@]2(C)CC[C@]3(C[C@H](O)[C@@H](C)[C@@H]([C@H](C)[C@H](OC)[C@@H](C)C(=O)O)O3)O2)O1,2.93% (inactive)
6,C[C@H](N)C(=O)N[C@@H](CCC(N)=O)C(=O)O [dipeptamin],-0.9% (inactive)
7,CC(=O)Oc1ccccc1C(=O)Oc1cccc(CO[N+](=O)[O-])c1,-0.7% (inactive)
8,C[C@H]1O[C@@H](O[C@H]2[C@@H](O)C[C@H](O[C@H]3[C@@H](O)C[C@H](O[C@H]4CC[C@@]5(C)[C@H](CC[C@@H]6[C@@H]5C[C@@H](O)[C@]5(C)[C@@H](C7=CC(=O)OC7)CC[C@]65O)C4)O[C@@H]3C)O[C@@H]2C)C[C@H](O)[C@@H]1O [digoxin],-7.12% (inactive)
9,O=S(=O)(O)c1ccc(-c2c3nc(c(-c4ccc(S(=O)(=O)O)cc4)c4ccc([nH]4)c(-c4ccc(S(=O)(=O)O)cc4)c4nc(c(-c5ccc(S(=O)(=O)O)cc5)c5ccc2[nH]5)C=C4)C=C3)cc1,-5.47% (inactive)

# — the supplement of paper PMC13380429
